Inhibition data for 89 molecules are collected here from PubChem BioAssay AID2717 (Broad Institute, 2010).

Out of some 300,000 compounds screened, about 3,200 (1.1%) were called active. Many of the other results were omitted from the sample, so actives are more common in it than they were. Unmarked numbers belong to inactive results. Rule as the data show it: active = inhibition above about 75%; inconclusive = no clear call, values can overlap the other calls; inactive = below that; tested in HMLE shEcad cells.

The assay in a line: cancer stem cell viability inhibitors, primary screen, luminescence (AID 2717). As to conditions: cancer stem cell-like cells viability, at 7.5 µM, active compounds read high.
`CC(C)NC(=O)Nc1cccc2c1O[C@H](CN(C)S(=O)(=O)c1cccs1)[C@@H](C)CN([C@H](C)CO)C2=O`: the inhibition is -18%.
With `Cc1nnsc1C(=O)Nc1cccc(Cl)c1C`, the inhibition is 4.62%.
With `CCSc1nnc(NC(=O)c2ccc(C)cc2)s1` the figure was 15.4%; with `O=C1CC(c2ccccc2)=NN1c1ccc([N+](=O)[O-])cc1`, 101% (active); with `COc1ccc(C2(c3ccc(OC)cc3)NC(=O)N(CC(=O)Nc3cc(C)on3)C2=O)cc1`, -19.5%.
For `COc1cc(/C=C2\Oc3ccc(C#Cc4ccc(O)cc4)cc3C2=O)cc(OC)c1`, the inhibition was 115% (active).
As to `CSc1ccc(/C=N\NC(=O)COc2ccc(Cl)cc2Br)cc1`, the inhibition was -0.83%.
For the molecule `CCN(C(=O)CSc1cccc[n+]1[O-])c1ccccc1`, the inhibition is 7%.
As for `O=C(O)c1cccc(S(=O)(=O)Nc2ccc(O)cc2Sc2nc3ccccc3s2)c1`, the inhibition was -15.7%.
Take `COc1ccccc1C1=CC(=O)CCC1`: the inhibition is -22.3%.
Turning to `Cc1ccc(NC(=O)c2cccc(S(=O)(=O)N3CCCc4ccccc43)c2)nc1`, the inhibition is 0.233%.
As to `Oc1ccccc1N1CCN(C(=S)NCc2ccccc2)CC1`, the inhibition is 12%.
Consider `O=C(COc1ccc([N+](=O)[O-])cc1Cl)Nc1ccc2[nH]c(=O)[nH]c2c1`, for which the inhibition was -8.82%.
With `COc1ccc2c(c1OC)C(=O)OC2Nc1nc(-c2ccccc2)cs1` (centres undefined) the figure was 126% (active); with `O=[N+]([O-])c1cc(S(=O)(=O)NCCc2ccccn2)ccc1Cl`, -19.2%.
For the molecule `Cc1ccc(-c2csc(-c3cc(C)on3)n2)cc1`, the inhibition is -0.292%.
With `COc1ccc(-c2sc3ccc(OC)cc3c2C#Cc2ccccn2)cc1` the figure was 111% (active); with `CC1(C)CC(=O)c2ccc(O)cc2O1`, 2.93%; with `O=C(Cc1nc2ccccc2[nH]c1=O)c1ccc(Cl)cc1`, -22.9%.
As for `O=C(NCc1ccc2c(c1)OCO2)c1c(-c2ccsc2)sc2ccccc12`, the inhibition was 58.2%.
On to `O=C(CNC(=O)c1ccco1)NNC(=O)c1ccc(Br)cc1`, for which the inhibition was 5.78%.
With `Cc1ccc2[nH]c(=O)c(CC(=O)O)c(-c3ccccc3)c2c1`, the inhibition was -9.95%.
For `COc1ccc(/C=C/c2c(-c3cccc(C)c3)oc3ccc(-c4ccc5c(c4)OCO5)cc23)cc1`, the inhibition was -7.1%.
`O=C(COC(=O)c1n[nH]c2ccccc12)Nc1ccccc1Br`: the inhibition is -14%.
Turning to `CO[C@@H]1[C@@H](OC(N)=O)[C@@H](O)C(Oc2ccc3c(O)c(NC(=O)c4ccc(O)c(CC=C(C)C)c4)c(=O)oc3c2C)OC1(C)C` (some centres undefined), the inhibition is -16%.
With `C/C(N)=C(/C#N)C(=O)COC(=O)c1cc(-c2ccccc2)nc2ccc(Br)cc12`, the inhibition was -0.788%.
On to `Cc1c(C(=O)N2CCCc3ccccc32)sc2nc(-c3ccccc3)cn12`, for which the inhibition was 36.7%.
Consider `Cc1cccc(N(CC(=O)N=Nc2c(O)[nH]c3ccccc23)S(C)(=O)=O)c1C`, for which the inhibition is -17.4%.
On to `Cc1nnc(N/N=C/c2ccccn2)[nH]c1=O`, for which the inhibition was 121% (active).
With `O=C1NC(c2cccc(Cl)c2)Nc2ccccc21` (centres undefined) the figure was 23%; with `COc1ccc(Nc2ncnc3sc(-c4ccccc4)cc23)c(OC)c1`, 38.3%.
With `CC(OC(=O)c1c(F)cccc1F)C(=O)NCCC1=CCCCC1` (centres undefined) the figure was -17.6%; with `NS(=O)(=O)c1cccc(NC(=O)COC(=O)c2cc([N+](=O)[O-])ccc2N2CCCC2)c1`, 8.24%; with `S=c1[nH]nc(-c2cc(-c3ccccc3)n[nH]2)n1/N=C/c1c2ccccc2cc2ccccc12`, 48%.
In the case of `COc1cc(OC)cc(-c2c(-c3cccs3)c3cc(-c4ccc(OC)nc4)ccc3n2C)c1`, the inhibition was 30.1%.
As to `COc1cc(/C=C/C(=O)Nc2ccc(OC)c(S(=O)(=O)N3CCOCC3)c2)ccc1OCC#N`, the inhibition is 42.4%.
`CCOc1cccc(/C=C/c2ccc3ccccc3n2)c1OC(C)=O`: the inhibition is 64.6%.
Take `COc1ccc(-c2nn(-c3ccccc3)cc2/C=N/Nc2ccccn2)cc1OC`: the inhibition was 10.5%.
For `O=C(Nc1cc(S(=O)(=O)N2CCOCC2)ccc1N1CCOCC1)c1c(F)cccc1Cl`, the inhibition was -17.5%.
For the molecule `CCCCNc1c(-c2cccc(Sc3ccc(OC)cc3)c2)nc2ccccn12`, the inhibition was 78% (active).
Regarding `N#CCc1ccc(OC(=O)c2cccnc2)cc1`, the inhibition is 9.72%.
Turning to `Fc1ccccc1-c1cc2cc3c(cc2cn1)OCO3`, the inhibition is 14.4%.
The same measure for `O=C(CC1NCCc2ccccc21)Nc1cccc(Cl)c1` (centres undefined): 7.22%; for `Fc1ccc(/C=N/Nc2nc(-c3cccnc3)nc3ccccc23)cc1`: 5.78%; for `CCN1CCN(CCNC(=O)c2ccc3c(c2)NC(=O)/C(=C\c2ccc(OC)c(OC)c2)S3)CC1`: 12.1%.
With `COc1cc(/C=N/O)cc(Br)c1OCc1cccc(Cl)c1` the figure was 80.5% (active); with `COc1cc(NC(=O)COC(=O)c2ccc([N+](=O)[O-])s2)cc(OC)c1OC`, -12.6%; with `Cc1cccc(NC(=O)CN2CCN(C(=O)C3CCN(C(=O)/C=C/c4ccccc4)CC3)CC2)c1C`, -8.71%.
With `O=C(N/N=C/c1cccc([N+](=O)[O-])c1)c1ccncc1`, the inhibition was 0.983%.
Regarding `O=C(c1cccc(Cl)c1)N1CCN(Cc2ccccc2)CC1`, the inhibition is -14.8%.
The same measure for `COc1ccc(S(=O)(=O)N2CCN(C(C)C(=O)Nc3ccc(C(C)C)cc3)CC2)cc1` (centres undefined): -10.6%.
With `COc1ccc(S(=O)(=O)N2CCCCCC2)cc1NC(=O)Cc1ccc(OC)c(OC)c1` the figure was -7.41%.
Turning to `COc1ccc(/C=C/C(=O)c2ccc(NS(=O)(=O)c3ccc(C)cc3)cc2)cc1O`, the inhibition is 99.8% (active).
Regarding `O=C(Cc1ccc(Cl)c(Cl)c1)Nc1ccc(SC(F)F)cc1`, the inhibition is 75.2% (active).
With `Cc1cccc(NC(=O)c2ccc(S(=O)(=O)N(C)c3ccccc3)cc2)n1`, the inhibition is -22%.
With `Cc1ccc(NC(=O)C2CCC(C(C)(C)C)CC2)cc1S(=O)(=O)N1CCOCC1` (centres undefined) the figure was 45.1%.
Consider `Cc1nnc(N/N=C/C2CC=CCC2)[nH]c1=O` (centres undefined), for which the inhibition is 9.52%.
With `Cc1cc(Cl)ccc1NNC(=O)c1snnc1C`, the inhibition was 75.1% (active).
For the molecule `O=C(Cc1cccc2ccccc12)NNC(=O)Nc1ccc(Cl)cc1`, the inhibition is 8.44%.
For `CCN1C(=O)/C(=C\N2CCOCC2)SC1=S`, the inhibition was -22.1%.
For the molecule `Cc1cc(C)nc(S/C=C/C(=O)c2ccccc2)n1`, the inhibition is 49.1%.
Take `CCOc1ccccc1Nc1nnc(SCC(=O)NCC2CCCO2)s1` (centres undefined): the inhibition was -6.96%.
`CCCc1cc(=O)[nH]c(SCC(=O)OCc2ccccc2)n1`: the inhibition is 4.11%.
For the molecule `Cc1ccc(-n2[nH]c(C)c(/C=N/N3C(=O)c4cccc5cccc(c45)C3=O)c2=O)cc1`, the inhibition is 24.4%.
For the molecule `O=C(O)/C=C/c1cn(Cc2ccccc2)nc1-c1cccs1`, the inhibition is -3.63%.
Regarding `O=C(CN1C(=O)NC2(CCOc3ccccc32)C1=O)Nc1cccc([N+](=O)[O-])c1` (centres undefined), the inhibition was 0.94%.
As to `Clc1cccc(CN2COc3c(cc(Cl)c4cccnc34)C2)c1`, the inhibition was 118% (active).
For the molecule `CCCc1cc(=O)[nH]c(SCC(=O)c2cc(C)n(CCC)c2C)n1`, the inhibition was -3.32%.
As for `NCCN1CCN2C(=O)CN(C(=O)c3ccccc3)CC12` (centres undefined), the inhibition is -9.2%.
Consider `O=c1c(-c2ccccc2)coc2cc(O)ccc12`, for which the inhibition was 0.886%.
`CCOC(=O)[C@H]1[C@H]2COc3cc(OC)ccc3[C@@H]2N2C(=O)CN(Cc3ccc(Cl)cc3)C(=O)[C@@]12C`: the inhibition is -21.1%.
For `C/C(N)=C(/C#N)C(=O)COC(=O)c1cc(-c2ccc(C)cc2)nc2ccccc12`, the inhibition is 101% (active).
With `Cc1ccc(NC(=O)C(C)Sc2nnc(C3CC3)n2C2CC2)cc1S(=O)(=O)N1CCOCC1` (centres undefined) the figure was -10.2%; with `Cc1cccc(C)c1NC(=O)CNC(=O)c1ccc2c(c1)OCCO2`, 14.6%.
For `COc1ccc(Nc2nc(-c3cccnc3)nc3ccccc23)cn1`, the inhibition was 2.87%.
With `COc1ccc(-c2oc(/N=C/N3CCCC3)c(C#N)c2-c2ccc(OC)cc2)cc1` the figure was -4.12%.
On to `CC1(C)C=Cc2c(ccc3c2OC[C@@H](c2ccc(O)cc2O)C3)O1`, for which the inhibition was 90% (active).
For `COc1ccc(CCNc2nc(C)cc(C)n2)cc1OC`, the inhibition was -36.8%.
With `Cc1ccc(C(=O)Nc2nc3ccc(Cl)cc3s2)o1`, the inhibition was 18.8%.
Regarding `CC[C@]1(O)CC2CN(CCc3c([nH]c4ccccc34)[C@@](C(=O)OC)(c3cc4c(cc3OC)N(C=O)[C@H]3[C@@](O)(C(=O)OC)[C@H](OC(C)=O)[C@]5(CC)C=CCN6CC[C@]43[C@@H]65)C2)C1` (some centres undefined), the inhibition was 62.5%.
`CC[C@]1(O)C[C@@H]2CN(CCc3c([nH]c4ccccc34)[C@@](C(=O)OC)(c3cc4c(cc3OC)N(C)[C@H]3[C@@](O)(C(=O)OC)[C@H](OC(C)=O)[C@]5(CC)C=CCN6CC[C@]43[C@@H]65)C2)C1`: the inhibition was 80.5% (active).
As for `C[C@H]1COC(=O)[C@H](CC(=O)OC(C)(C)C)C/C=C\C[C@@H](CC(=O)N[C@H](CO)Cc2ccccc2)C(=O)N1`, the inhibition was -29.3%.
Turning to `O=c1c2ccccc2nc2n1C1(CCCCC1)Cc1ccccc1-2`, the inhibition was 76.3% (active).
As for `COc1ccc(NC(=O)c2cc3nc(-c4ccccc4)cc(C)n3n2)cc1OC`, the inhibition is 5.1%.
In the case of `Cc1cc(C)cc(NS(=O)(=O)c2ccc(Oc3ncc(C(F)(F)F)cc3Cl)cc2)c1`, the inhibition is 118% (active).
As to `CC(NC(=O)COC(=O)c1ccc2ccccc2n1)c1ccccc1` (centres undefined), the inhibition is 2.66%.
With `CCc1c(C)sc(NC(=O)/C=C/c2ccc3c(c2)OCO3)c1C(=O)OC` the figure was 96.5% (active).
With `COc1cccc2sc3cc(NCC[C@@H]4CCCN4C)ccc3c(=O)c12` the figure was 6.75%; with `Cc1cc(C(=O)OCC(=O)N2C(C)CCCC2C)c2ccccc2n1` (centres undefined), -3.37%.
